In PubChem BioAssay AID1159580 (chemical genetic matrix, 2015):
The campaign covered roughly 5,500 compounds. About 2,000 (36%) were called active. Another 18% or so got no clear call; they are omitted. Cut-off read from the data, not from the text of the source: active = normalized growth mostly below about 0.91 (no sharp cut-off); inconclusive = no clear call, values can overlap the other calls; inactive = mostly above about 0.92. Some of the results follow.

Experiment: chemical genetic growth profiling, strain panel (AID 1159580);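 note: tested at 20 µM; growth read once vehicle control cultures reached saturation at 30 °C; 1 = growth at the plate median or of vehicle wells; lower values mean less growth of the strain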
Conditions: growth OD

Measured: normalized growth

O=c1[nH]cnc2c1ncn2C1O[C@H](CO)[C@@H](O)[C@H]1O (some centres undefined)
inactive: S. cerevisiae deletion strains, locus YJR075W, strain HOC1, stronger effect = lower value 1.01 | S. cerevisiae deletion strains, locus YKL009W, strain mrt4, stronger effect = lower value 0.979 | S. cerevisiae deletion strains, locus YKL068W, stronger effect = lower value 1.01 | S. cerevisiae deletion strains, locus YKL085W, strain MDH1 (second series), stronger effect = lower value 0.998 | S. cerevisiae deletion strains, locus YKL085W, strain MDH1, stronger effect = lower value 0.998 | S. cerevisiae deletion strains, locus YKL160W, strain elf1, stronger effect = lower value 0.986 | S. cerevisiae deletion strains, locus YKL190W, strain CNB1, stronger effect = lower value 1 | S. cerevisiae deletion strains, locus YKR001C, strain vps1, stronger effect = lower value 1.06 | S. cerevisiae deletion strains, locus YKR026C, strain gcn3, stronger effect = lower value 0.984 | S. cerevisiae deletion strains, locus YKR091W, strain srl3, stronger effect = lower value 0.986 | S. cerevisiae deletion strains, locus YLL001W, strain dnm1, stronger effect = lower value 1.01 | S. cerevisiae deletion strains, locus YLL026W, stronger effect = lower value 0.993 | S. cerevisiae deletion strains, locus YLL041C, strain sdh2, stronger effect = lower value 1 | S. cerevisiae deletion strains, locus YLR027C, strain aat2, stronger effect = lower value 0.994 | S. cerevisiae deletion strains, locus YLR039C, strain RIC1, stronger effect = lower value 1.04 | S. cerevisiae deletion strains, locus YLR058C, strain SHM2, stronger effect = lower value 0.999 | S. cerevisiae deletion strains, locus YLR102C, strain apc9, stronger effect = lower value 1.04 | S. cerevisiae deletion strains, locus YLR113W, strain HOG1, stronger effect = lower value 0.978 | S. cerevisiae deletion strains, locus YLR221C, strain rsa3, stronger effect = lower value 0.96 | S. cerevisiae deletion strains, locus YLR258W, strain gsy2, stronger effect = lower value 0.99 | S. cerevisiae deletion strains, locus YLR262C, strain YPT6 (second series), stronger effect = lower value 1.02 | S. cerevisiae deletion strains, locus YLR262C, strain YPT6, stronger effect = lower value 1.05 | S. cerevisiae deletion strains, locus YLR268W, strain sec22, stronger effect = lower value 1.05 | S. cerevisiae deletion strains, locus YLR320W, strain mms22, stronger effect = lower value 0.959 | S. cerevisiae deletion strains, locus YLR330W, strain CHS5, stronger effect = lower value 1.01 | S. cerevisiae deletion strains, locus YLR342W, strain FKS1 (second series), stronger effect = lower value 0.996 | S. cerevisiae deletion strains, locus YLR342W, strain FKS1, stronger effect = lower value 0.989 | S. cerevisiae deletion strains, locus YLR357W, strain rsc2, stronger effect = lower value 0.971 | S. cerevisiae deletion strains, locus YLR370C, strain arc18, stronger effect = lower value 0.991 | S. cerevisiae deletion strains, locus YLR371W, strain rom2, stronger effect = lower value 1.01 | S. cerevisiae deletion strains, locus YLR384C, strain iki3, stronger effect = lower value 0.969 | S. cerevisiae deletion strains, locus YLR418C, strain cdc73, stronger effect = lower value 1.01 | S. cerevisiae deletion strains, locus YML016C, strain PPZ1, stronger effect = lower value 1 | S. cerevisiae deletion strains, locus YML032C, strain rad52, stronger effect = lower value 1.01 | S. cerevisiae deletion strains, locus YML120C, strain ndi1, stronger effect = lower value 1.01 | S. cerevisiae deletion strains, locus YML124C, strain tub3, stronger effect = lower value 1.02 | S. cerevisiae deletion strains, locus YMR058W, strain fet3, stronger effect = lower value 0.992 | S. cerevisiae deletion strains, locus YMR078C, strain ctf18, stronger effect = lower value 1.06 | S. cerevisiae deletion strains, locus YMR125W, strain sto1, stronger effect = lower value 1.01 | S. cerevisiae deletion strains, locus YMR129W, stronger effect = lower value 0.997 | S. cerevisiae deletion strains, locus YMR205C, strain PFK2, stronger effect = lower value 0.984 | S. cerevisiae deletion strains, locus YMR223W, strain ubp8, stronger effect = lower value 1.01 | S. cerevisiae deletion strains, locus YMR231W, strain pep5, stronger effect = lower value 0.977 | S. cerevisiae deletion strains, locus YMR263W, strain SAP30, stronger effect = lower value 1 | S. cerevisiae deletion strains, locus YMR307W, strain GAS1, stronger effect = lower value 1.01 | S. cerevisiae deletion strains, locus YNL067W, strain RPL9B, stronger effect = lower value 1.01 | S. cerevisiae deletion strains, locus YNL071W, strain lat1, stronger effect = lower value 1 | S. cerevisiae deletion strains, locus YNL153C, strain GIM3, stronger effect = lower value 0.99 | S. cerevisiae deletion strains, locus YNL183C, strain NPR1, stronger effect = lower value 0.908 | S. cerevisiae deletion strains, locus YNL209W, strain ssb2, stronger effect = lower value 0.995 | S. cerevisiae deletion strains, locus YNL233W, strain BNI4, stronger effect = lower value 1.02 | S. cerevisiae deletion strains, locus YNL248C, strain rpa49, stronger effect = lower value 0.902 | S. cerevisiae deletion strains, locus YNL250W, strain rad50, stronger effect = lower value 1.03 | S. cerevisiae deletion strains, locus YNL271C, strain bni1, stronger effect = lower value 1.04 | S. cerevisiae deletion strains, locus YNL298W, strain CLA4, stronger effect = lower value 1.03 | S. cerevisiae deletion strains, locus YNL307C, strain MCK1, stronger effect = lower value 1.05 | S. cerevisiae deletion strains, locus YNL322C, strain KRE1 (second series), stronger effect = lower value 0.985 | S. cerevisiae deletion strains, locus YNR049C, strain mso1, stronger effect = lower value 0.978 | S. cerevisiae deletion strains, locus YNR052C, strain pop2, stronger effect = lower value 1.02 | S. cerevisiae deletion strains, locus YOL012C, strain htz1 1.16 | S. cerevisiae deletion strains, locus YOL147C, strain pex11, stronger effect = lower value 1.04 | S. cerevisiae deletion strains, locus YOR001W, strain rrp6, stronger effect = lower value 0.994 | S. cerevisiae deletion strains, locus YOR061W, strain CKA2, stronger effect = lower value 1.01 | S. cerevisiae deletion strains, locus YOR069W, strain VPS5, stronger effect = lower value 1 | S. cerevisiae deletion strains, locus YOR070C, strain gyp1, stronger effect = lower value 0.991 | S. cerevisiae deletion strains, locus YOR080W, strain dia2, stronger effect = lower value 0.99 | S. cerevisiae deletion strains, locus YOR083W, strain WHI5, stronger effect = lower value 0.998 | S. cerevisiae deletion strains, locus YOR106W, strain vam3, stronger effect = lower value 1.01 | S. cerevisiae deletion strains, locus YOR136W, strain idh2, stronger effect = lower value 1.02 | S. cerevisiae deletion strains, locus YOR144C, strain elg1, stronger effect = lower value 1.03 | S. cerevisiae deletion strains, locus YOR184W, strain ser1, stronger effect = lower value 1.05 | S. cerevisiae deletion strains, locus YOR231W, strain MKK1, stronger effect = lower value 0.982 | S. cerevisiae deletion strains, locus YOR265W, strain rbl2, stronger effect = lower value 0.984 | S. cerevisiae deletion strains, locus YOR270C, strain vph1, stronger effect = lower value 0.987 | S. cerevisiae deletion strains, locus YOR290C, strain snf2, stronger effect = lower value 1 | S. cerevisiae deletion strains, locus YOR316C, strain cot1, stronger effect = lower value 1.04 | S. cerevisiae deletion strains, locus YPL051W, strain arl3, stronger effect = lower value 0.977 | S. cerevisiae deletion strains, locus YPL055C, strain LGE1, stronger effect = lower value 1.03 | S. cerevisiae deletion strains, locus YPL078C, strain atp4, stronger effect = lower value 1 | S. cerevisiae deletion strains, locus YPL106C, strain sse1, stronger effect = lower value 1.02 | S. cerevisiae deletion strains, locus YPL240C, strain hsp82, stronger effect = lower value 0.984 | S. cerevisiae deletion strains, locus YPL241C, strain CIN2, stronger effect = lower value 1 | S. cerevisiae deletion strains, locus YPL256C, strain CLN2, stronger effect = lower value 0.965 | S. cerevisiae deletion strains, locus YPR119W, strain clb2, stronger effect = lower value 1.06 | S. cerevisiae deletion strains, locus YPR141C, strain kar3, stronger effect = lower value 1.03 | S. cerevisiae deletion strains, locus YPR163C, strain tif3, stronger effect = lower value 1.02 | S. cerevisiae deletion strains, locus YPR167C, strain met16, stronger effect = lower value 1.02 | S. cerevisiae deletion strains, strain wtn01, stronger effect = lower value 1.04 | S. cerevisiae strains, strain wild type, stronger effect = lower value 1.01
